According to PubChem BioAssay AID624330 (Southern Research Specialized Biocontainment Screening …, 2012):
The whole screen tested about 340,000 compounds, of which about 2,100 (0.62%) were called active.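 The calls were made as follows: active = first-screen hits whose inhibition reached a set limit at any dose in the follow-up dose series; inconclusive = inhibition above the set first-screen limit but never retested; inactive = the rest.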 Only a sample is shown. Potency and affinity values are given separately.

Each compound was assayed against Rac GTPase-activating protein 1 (Homo sapiens) (UniProt Q9H0H5) (assay: MgcRacGAP GTPase-activating activity inhibitors, confirmation, biochemical, ADP Hunter fluorescence, primary and confirmatory (AID 624330;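 also: fluorescence reports GDP produced by GAP-driven GTP hydrolysis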)). Conditions: MgcRacGAP-stimulated Rac1 GTP hydrolysis, at 30 µM, stronger effect = higher value, GST-tagged Rac1 F28L mutant substrate.
Rac GTPase-activating protein 1 (Homo sapiens), sequence (Q9H0H5 whole entry, looked up): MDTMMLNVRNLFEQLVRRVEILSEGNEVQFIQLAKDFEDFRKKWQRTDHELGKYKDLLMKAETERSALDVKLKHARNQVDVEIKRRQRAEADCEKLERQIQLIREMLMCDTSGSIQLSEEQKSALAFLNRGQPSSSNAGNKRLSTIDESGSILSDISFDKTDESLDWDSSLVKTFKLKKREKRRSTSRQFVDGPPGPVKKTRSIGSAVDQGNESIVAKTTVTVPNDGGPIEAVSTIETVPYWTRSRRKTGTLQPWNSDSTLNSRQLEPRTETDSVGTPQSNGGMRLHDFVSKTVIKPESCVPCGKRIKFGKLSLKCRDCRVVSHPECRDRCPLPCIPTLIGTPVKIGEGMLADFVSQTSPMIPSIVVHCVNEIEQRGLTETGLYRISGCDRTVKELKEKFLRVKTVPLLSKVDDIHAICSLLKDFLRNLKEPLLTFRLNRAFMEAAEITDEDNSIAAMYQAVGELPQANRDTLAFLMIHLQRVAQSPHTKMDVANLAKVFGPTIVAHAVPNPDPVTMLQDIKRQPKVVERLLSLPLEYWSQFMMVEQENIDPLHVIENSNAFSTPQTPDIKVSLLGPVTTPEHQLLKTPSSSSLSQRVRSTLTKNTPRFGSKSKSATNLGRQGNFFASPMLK

inhibition, inactive:
COc1cc(NC(=O)c2cccc(F)c2)cc(OC)c1OC 8.45%
C=CCn1c2ccccc2c2n[nH]c(=S)nc21 3.05%
COCCNC(=O)c1c[nH]c2ccc(S(=O)(=O)N3CCC4(CC3)OCCO4)cc2c1=O 10.7%
Cc1ccc(N=C2CCCCCN2C)c(C#N)c1 3.58%
N#Cc1ccccc1N=C1CCCN1Cc1ccccc1 16.7%
CCc1ccc(OCC(O)Cn2c(N3CCCCC3)nc3c2c(=O)[nH]c(=O)n3C)cc1 (stereo unspecified) -4.27%
O=C(Nc1ccccc1Cl)OCC#CCOC(=O)Nc1ccccc1Cl 11%
O=C(Nc1ccccc1Cl)Oc1ccc(Cl)cc1Cl 9.61%
C[C@@H]1CN([C@@H](C)CO)C(=O)CCCn2nncc2CO[C@H]1CN(C)C(=O)Nc1ccc(N2CCCCC2)cc1 11.5%
O=C(CCN1C(=O)/C(=C/c2ccccc2Cl)SC1=S)NN1CCOCC1 4.7%
Cn1nccc1NC(=O)Nc1cccc(Cl)c1Cl 2.52%
CC(C)(C)c1nnc(N/N=C/c2ccc(Br)cc2)n(N)c1=O 9.58%
CC(C)(C)c1nnc(N/N=C/c2ccccc2)n(N)c1=O 8.65%
CCOc1ccc(NC(=O)CN(C)C(=O)c2cn(-c3ccc(F)cc3)nc2-c2cccc(OC)c2)cc1OCC 0.09%
CC(OC(=O)/C=C/c1ccccc1)C(=O)Nc1ccc2c(c1)OCCO2 (stereo unspecified) 9.16%
O=C(NCCc1nc2ccccc2[nH]1)Nc1ccccc1 8.22%
NS(=O)(=O)c1cccc(NC(=O)c2cccc(-c3ccc(O)cc3)c2)c1 12.5%
COc1ccc(NC(=O)c2cccc(Oc3ccccc3)c2)cn1 4.7%
COc1cccc(C(=O)Nc2cccc(NC(C)=O)c2)c1 10.6%
COc1ccc(NC(=O)c2cc(OC)c(OC)c(OC)c2)cn1 7.64%
CCOc1ccc(N(C(C)C(=O)Nc2ccc(OC)cc2)S(C)(=O)=O)cc1 (stereo unspecified) 9.57%
Cc1ccc(NC(=O)COC(=O)c2cc(Cl)ccc2[N+](=O)[O-])cc1 9%
O=C1c2c(O)cc(O)cc2O[C@H](c2ccc(O)c(O)c2)[C@H]1O 13.3%
O=C(c1c(O)cc(O)cc1O)C1c2c(cc(O)c3c2O[C@H](c2ccc(O)cc2)[C@@H](O)C3)OC1c1ccc(O)cc1 (stereo partly specified) 12.8%
COc1cc2c3c([nH]c2cc1F)C(=O)NCC3 9.04%
O=[N+]([O-])c1cccc(CSc2nc3ccccc3[nH]2)c1 3.52%
CCN(CC(=O)Nc1cc(Cl)ccc1C)C(=O)COc1ccccc1F -0.45%
Cc1ccc(N/N=C/c2ccc(N3CCOCC3)cc2)cc1C 24.2%
CCCOc1ccc(/C=N/Nc2ccccn2)cc1OC 13.1%
Brc1ccc(/C=N/Nc2ccccn2)cc1 10.9%
CCOc1ccc(/C=N/Nc2ccccn2)cc1OC 6.25%
C=CCOc1ccc(/C=N/Nc2ccccn2)cc1OC 9.55%
C(=N\n1cnnc1)/c1ccc(N2CCOCC2)cc1 8.48%
COc1cc(/C=N/Nc2ccccn2)ccc1OCC(C)C 1.63%
Clc1ccc(/C=N/Nc2ccccn2)cc1 11.1%
COc1ccccc1-c1nnc(SC)n1C 7.84%
CC(=O)N1N=C(c2ccccc2)CC1c1ccc2c(c1)OCO2 (stereo unspecified) 13.6%
CC(C)(C)OC(=O)C[C@H]1C/C=C\C[C@@H](CC(=O)NCCO)C(=O)N[C@H](Cc2ccccc2)COC1=O 5.95%
CC1Cc2ccccc2N1S(=O)(=O)c1cnc(Cl)c(Cl)c1 (stereo unspecified) 6.78%
O=S(=O)(NCC(c1ccc2c(c1)OCO2)N1CCOCC1)c1ccccc1 (stereo unspecified) 4.31%
O=C(CCCC1=NS(=O)(=O)c2ccccc2N1)NCCc1ccc(Cl)cc1 12.4%
CN(C1CCCCC1)S(=O)(=O)c1ccc(=S)[nH]c1 16.8%
Cc1cccc(COCC(Cc2ccccc2)N2CCN(C(=O)c3cc(Cl)cc(Cl)c3)CCC2=O)c1 (stereo unspecified) 10.4%
Cc1noc(C)c1COc1ccc(C(=O)N2CCN(c3ccccc3O)CC2)cc1 -2.07%
O=C(Nc1nc2ccc(F)cc2s1)C1CC(=O)N(c2ccc3c(c2)OCCO3)C1 (stereo unspecified) 3.42%
CC(C)(C)c1ccc(NC(=O)COC(=O)C2CCCC2)cc1 6%
C(=N\Nc1ccccc1)/c1ccc(N2CCOCC2)cc1 11%
COc1cc(/C=N/Nc2ncnc3sc4c(c23)CCC4)ccc1O 6.14%
COc1ccc(/C=N/Nc2ncnc3sc4c(c23)CCCC4)cc1OC 2.22%
O=C(N/N=C/c1ccc(N2CCOCC2)cc1)c1ccccn1 3.4%
Cc1cc2ncn(S(=O)(=O)c3ccc(S(=O)(=O)N4CCCCCC4)cc3)c2cc1C -3.86%
Cn1c(SCC(=O)Nc2ccccc2Cl)nnc1C1CC1 2.31%
COc1ccc([N+](=O)[O-])cc1NS(=O)(=O)c1cc(C(=O)O)ccc1OC -0.88%
C=CCn1c(C)cc(C(=O)COC(=O)C2CC(=O)N(CCc3ccc(OC)c(OC)c3)C2)c1C (stereo unspecified) 2.85%
COc1ccc(C=O)cc1COc1ccc(Cl)cc1[N+](=O)[O-] 0.45%
CCCCOc1ccc(C(CC(=O)NC)C(=O)O)cc1 (stereo unspecified) 1.11%
CN1c2ccccc2C(O)=C(C(=O)Nc2ccccc2)S1(=O)=O 5.83%
Cc1ccc(NC(=O)c2ccccc2)cc1 8.58%
Cc1ccc(NC(=O)C2=C(O)c3ccccc3N(C)S2(=O)=O)cc1 10.1%
O=C(Nc1ccc(-c2ccccc2)cc1)c1ccccc1 10.2%
Cc1onc(-c2c(F)cccc2Cl)c1C(=O)N=C(N)N1CCCC1 4.34%
CCOC(=O)C1CCCCN1C(=O)c1oc2c(Cl)cc(C)cc2c1C (stereo unspecified) -3.11%
CCCCN(C)C(=O)Cc1c(OC)ccc2cc(Br)ccc12 10.7%
COc1ccc(/C=N/n2cncn2)cc1Cn1nc(C)c([N+](=O)[O-])c1C 6.36%
Cc1ccc(SCCN2CCN(CCc3ccccc3)CCC2=O)cc1 12%
Cc1ccc(SCCN2CCN(C)CC2)cc1 -7.97%
CCOc1ccccc1N1CCN(Cc2ccc(OC)c(OC)c2OC)CC1 13.8%
COc1ccc(CN2CCN(C(c3ccc(F)cc3)c3ccc(F)cc3)CC2)c(OC)c1OC 6.11%
COc1ccc(-n2c(SCC(=O)Nc3ccc(Br)cc3)nc(O)cc2=O)cc1 10.3%
c1ccc(CN2CCC(N3CCN(Cc4ccc5c(c4)OCO5)CC3)CC2)cc1 13.3%
OCCC1CN(Cc2ccncc2)CCN1C1CCCC1 (stereo unspecified) 5.79%
O=C(c1ccc(F)cc1)N1CCCC(N2CCN(Cc3ccc4c(c3)OCO4)CC2)C1 (stereo unspecified) 8.04%
O=C(c1ccncc1)N1CCN(C2CCCCC2)CC1 19.7%
COCCNC(=O)CC(c1ccccc1)c1ccccc1 10.4%
CCOc1ccc(CN(C)C(=O)CN2C(=O)NC3(CCCc4ccccc43)C2=O)cc1 (stereo unspecified) 13%
CC(C)(C)NC(=O)C(c1ccccn1)N(C(=O)c1csnn1)C1CCCC1 (stereo unspecified) 0.77%
O=C(COc1ccc(C(=O)Nc2ccc(Cl)cc2)cc1)NCc1ccccc1 8.5%
Cc1cc(/C=C2/NC(=O)N(Cc3ccccc3F)C2=O)c(C)n1-c1ccccn1 4.33%
COc1ccc(N(C)S(=O)(=O)c2cccc(C(=O)NCC(c3cccs3)N(C)C)c2)cc1 (stereo unspecified) 5.09%
Cc1cc(C)nc(NC(=O)/C=C/c2ccccc2Cl)n1 6.5%
Cc1cc(C)nc(NC(=O)/C=C/c2ccccc2Cl)c1 9.19%
Clc1cccc(N/N=C/c2ccc(N3CCOCC3)cc2)c1 0.9%
O=C(N/N=C/c1ccc(N2CCOCC2)s1)c1ccccc1Br 10%
C(=N\n1cnnc1)/c1ccc(N2CCOCC2)s1 10.2%
C(=N\N(c1ccccc1)c1ccccc1)/c1ccc(N2CCOCC2)s1 15.3%
CCOC(=O)N/N=C\c1ccc(C)s1 3.68%
O=C(O)c1cc(N/N=C/c2ccc(N3CCOCC3)s2)ccc1Cl 25.9%
CC(C)NC(=S)N/N=C/c1ccc(N2CCOCC2)cc1 0.94%
CC(C)(C)OC(=O)N/N=C/c1ccc(N2CCOCC2)s1 25.5%
Cc1ccccc1S(=O)(=O)N(C)C[C@@H]1OCc2ccccc2-c2c(n(C)c3ccccc23)C(=O)N([C@H](C)CO)C[C@@H]1C 14.2%
COc1ccc(Cl)cc1C(=O)NNC(=O)c1n[nH]c2ccccc12 4.94%
Cc1ccc(S(=O)(=O)/N=C(\Nc2cc(C)on2)c2ccc(Cl)cc2)cc1 8.35%
Cc1cn2c(-c3ccc(Cl)cc3)nnc2s1 -3.08%
O=C(NCc1cccnc1)C(=O)NCC1OCCCN1S(=O)(=O)c1ccc(Cl)cc1 (stereo unspecified) 1.54%
Cc1cc(=O)cc(C)n1-c1ccc2c(c1)nc(C)n2-c1ccccc1 2.42%
Cc1ccc(S(=O)(=O)N2CCN(C(=O)Cc3ccc4c(c3)OCCO4)CC2)cc1C 6.6%
